# In PubChem BioAssay (Tox21):
# Several values for one entry are separate records, joined by “and”; a condition that tells them apart may be missing. Equal values may be shown once. Values without a mark were called inactive. Results filed as inconclusive are left out. Where a call stands in place of a potency, no number is given. Activity calls are given as the source filed them. Unless noted, the call rests on the fitted dose curve; in most records, active means well fitted curve in the direction sought with a large enough effect in the repeat runs; inconclusive means weak or mixed curves; inactive means no such curve, though single readings can be large; an effect the other way counts as inactive or inconclusive.
# Experiments:
# [1] = molecular target: Thyrotropin receptor (Homo sapiens) (UniProt P16473); test: qHTS assay to identify small molecule agonists of the thyroid stimulating hormone receptor (TSHR) signaling pathway (AID 1224843; calls by dose curve; further: nearly all actives have a fitted effect of over 45% in size; further: potency means the concentration at half of the fitted maximal effect)
# Thyrotropin receptor (Homo sapiens), sequence (P16473 whole entry, looked up): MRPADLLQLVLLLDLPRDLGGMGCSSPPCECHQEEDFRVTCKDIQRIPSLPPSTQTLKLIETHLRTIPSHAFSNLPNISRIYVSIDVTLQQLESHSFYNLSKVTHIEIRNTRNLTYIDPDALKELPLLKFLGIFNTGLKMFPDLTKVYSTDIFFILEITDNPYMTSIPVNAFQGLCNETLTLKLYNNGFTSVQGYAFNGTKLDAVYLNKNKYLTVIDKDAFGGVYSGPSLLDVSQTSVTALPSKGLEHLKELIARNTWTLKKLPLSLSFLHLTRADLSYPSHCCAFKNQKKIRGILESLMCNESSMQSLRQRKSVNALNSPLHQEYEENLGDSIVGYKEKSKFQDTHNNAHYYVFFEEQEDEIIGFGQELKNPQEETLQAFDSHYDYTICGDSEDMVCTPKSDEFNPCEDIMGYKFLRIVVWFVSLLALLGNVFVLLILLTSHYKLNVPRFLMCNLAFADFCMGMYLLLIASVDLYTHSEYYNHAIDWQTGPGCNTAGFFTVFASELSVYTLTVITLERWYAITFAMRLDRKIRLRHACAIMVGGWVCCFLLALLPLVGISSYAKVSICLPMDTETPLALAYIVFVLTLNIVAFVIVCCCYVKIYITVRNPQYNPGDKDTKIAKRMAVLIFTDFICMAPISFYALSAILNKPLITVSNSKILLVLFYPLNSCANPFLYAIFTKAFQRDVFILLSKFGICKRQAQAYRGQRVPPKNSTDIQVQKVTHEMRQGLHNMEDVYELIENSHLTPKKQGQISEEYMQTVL
# In short: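 HEK293/TSHR, 800 cells/well; cpd 30 min RT; add cAMP-d2 + anti-cAMP-cryptate, 1 h RT; fluorescence read on plate reader. 15-pt titration, n=3.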
# [2] = qHTS assay to identify small molecule agonists of H2AX (AID 1224845; active means well fitted activation curve with a large enough effect in the signal ratio in the repeat runs, not every such curve was filed as active; the % refers to the signal ratio; further: potency means the concentration at half of the fitted maximal effect)
# In short: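 Wild-type CHO-K1 cells, plated overnight, exposed 3hr at 37C to 15 concentrations (0.76% DMSO final). Lysed, then HTRF anti-pH2AX (S139) cryptate and anti-H2AX-d2 antibodies, 24 hr room temperature; 665/620 nm emission read.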
# [3] = qHTS assay to identify small molecule agonists of the hypoxia (HIF-1) signaling pathway (AID 1224846; active means well fitted activation curve with a large enough effect in the signal ratio in the repeat runs, not every such curve was filed as active; the % refers to the signal ratio)
# In short: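 ME-180 HRE-bla reporter cells; compounds in DMSO, 17 h at 37C; read-out beta-lactamase via CCF4-AM FRET.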
# [4] = qHTS assay to identify small molecule agonists of H2AX - cell viability counter screen (AID 1224847; calls by dose curve; further: nearly all actives have a fitted effect of over 30% in size; further: potency means the concentration at half of the fitted maximal effect)
# In short: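 Compounds tested at 15 concentrations were incubated 3 hr at 37C with wild-type CHO-K1 cells; cellular ATP-based luminescence (CellTiter-Glo) indicated viability.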
# [5] = qHTS assay to identify small molecule antagonists of the estrogen related receptor (ERR) signaling pathway from Tox21 library (AID 1224848); further: nearly all actives have a fitted effect of over 50% in size; further: potency means the concentration at half of the fitted maximal effect
# In short: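 Compounds dissolved in DMSO are pin-transferred onto ERR reporter cells (2,000 per well) that have settled for 6 h at 37 C. Plates then incubate 18 h at 37 C before ONE-Glo luciferase reagent and a luminescence read 30 min later.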
# [6] = qHTS assay to identify small molecule agonists of the estrogen related receptor (ERR) signaling pathway from Tox21 library (AID 1224849; calls by dose curve; further: nearly all actives have a fitted effect of over 15% in size); details: ERR reporter cell line, ONE-Glo luciferase, 18 h; at 92.4 µM (top of the series) unless noted
# In short: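 Luciferase activity in ERR pathway reporter cells served as the agonist readout; exposure lasted 18 h at 37 C, with ONE-Glo detection after 30 min at room temperature.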
# [7] = qHTS RealTime-Glo MT Cell Viability Assay in HepG2 cells - 24 hour (AID 1224867); further: nearly all actives have a fitted effect of over 50% in size; further: potency means the concentration at half of the fitted maximal effect
# In short: (§1)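 Cells + NanoLuc/prosubstrate dispensed (600 cells/well) → 5 h at 37 C/5% CO2 → compounds in DMSO transferred → 40 h incubation at 37 C, luminescence read at 0, 8, 16, 24, 32, 40 h.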
# [8] = qHTS RealTime-Glo MT Cell Viability Assay in HEK293 cells - 32 hour (AID 1224868); further: nearly all actives have a fitted effect of over 50% in size; further: potency means the concentration at half of the fitted maximal effect
# In short: (§2)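 Tox21 10K qHTS, HEK293, 600 cells/well, RealTime-Glo reagent co-dispensed with cells; 5 h preincubation, compound by pintool, 37 C, luminescence at 0–40 h.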
# [9] = A CellTox Green Cytotoxicity Assay to monitor cytotoxicity in HEK293 cells - 0 hour (AID 1224869); further: nearly all actives have a fitted effect of over 50% in size
# In short: (§3)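 Real-time, in one plate: 600 HEK293 cells/well with dead-cell DNA dye, pinned compound after 5 h, 37 C incubation over 40 h; viable cells give no appreciable fluorescence.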
# [10] = qHTS RealTime-Glo MT Cell Viability Assay in HepG2 cells - 40 hour (AID 1224870); further: nearly all actives have a fitted effect of over 50% in size; further: potency means the concentration at half of the fitted maximal effect
# In short: (§4)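 HepG2 cells (600/well) mixed with RealTime-Glo MT reagent, settled 5 h at 37 C/5% CO2 before compound addition. Nonlytic NanoLuc luminescence from viable-cell prosubstrate reduction read repeatedly during 40 h treatment at 37 C.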
# [11] = A CellTox Green Cytotoxicity Assay to monitor cytotoxicity in HEK293 cells - 40 hour (AID 1224871); further: nearly all actives have a fitted effect of over 45% in size; further: potency means the concentration at half of the fitted maximal effect
# In short: as §3
# [12] = qHTS RealTime-Glo MT Cell Viability Assay in HEK293 cells - 16 hour (AID 1224872); further: nearly all actives have a fitted effect of over 50% in size; further: potency means the concentration at half of the fitted maximal effect
# In short: as §2
# [13] = qHTS RealTime-Glo MT Cell Viability Assay in HepG2 cells - 8 hour (AID 1224873); further: nearly all actives have a fitted effect of over 55% in size
# In short: as §4
# [14] = qHTS RealTime-Glo MT Cell Viability Assay in HEK293 cells - 40 hour (AID 1224874); details: RealTime-Glo luminescence; max response: hits give low values; further: nearly all actives have a fitted effect of over 50% in size; further: potency means the concentration at half of the fitted maximal effect
# In short: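 Kinetic, non-lysing viability readout. Seed HEK293 (600/well) with reagent, incubate 5 h at 37 C/5% CO2, pin 23 nL compound in DMSO, incubate at 37 C, read luminescence at 0, 8, 16, 24, 32, 40 h.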
# [15] = A CellTox Green Cytotoxicity Assay to monitor cytotoxicity in HEK293 cells - 24 hour (AID 1224875); further: nearly all actives have a fitted effect of over 45% in size; further: potency means the concentration at half of the fitted maximal effect
# In short: as §3
# [16] = A CellTox Green Cytotoxicity Assay to monitor cytotoxicity in HepG2 cells - 16 hour (AID 1224876); further: nearly all actives have a fitted effect of over 45% in size; further: potency means the concentration at half of the fitted maximal effect
# In short: (§5)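 Cytotoxicity was tracked as dead-cell DNA fluorescence in HepG2 cells treated with test compounds at 37 C; each time-point value comes from one kinetic series spanning 0, 8, 16, 24, 32 and 40 h.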
# [17] = qHTS RealTime-Glo MT Cell Viability Assay in HepG2 cells - 32 hour (AID 1224877); further: nearly all actives have a fitted effect of over 55% in size
# In short: as §1
# [18] = A CellTox Green Cytotoxicity Assay to monitor cytotoxicity in HepG2 cells - 24 hour (AID 1224878); further: nearly all actives have a fitted effect of over 45% in size; further: potency means the concentration at half of the fitted maximal effect
# In short: as §5
# [19] = A CellTox Green Cytotoxicity Assay to monitor cytotoxicity in HepG2 cells - 40 hour (AID 1224879); further: nearly all actives have a fitted effect of over 40% in size; further: potency means the concentration at half of the fitted maximal effect
# In short: as §5
# [20] = qHTS assay to identify small molecule agonists of the hypoxia (HIF-1) signaling pathway - cell viability counter screen (AID 1224844; calls by dose curve; further: nearly all actives have a fitted effect of over 50% in size; further: potency means the concentration at half of the fitted maximal effect)
# In short: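 In this counter screen, HRE-bla ME-180 cell viability after 17 hrs of compound exposure at 37C was read by CellTiter-Glo luminescence, multiplexed with the beta-lactamase reporter measurement.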
compound,measurement,setting,value
CC/C(=N\OC/C=C/Cl)C1=C(O)CC(C2CCOCC2)CC1=O (configuration not stated),Potency,[1],inactive
same,Potency,[2],inactive
same,outcome,[3],inactive
same,Potency,[4],inactive
same,Potency,[5],inactive
same,"activity change, positive = activation",[6],0.742%
same,Potency,[7],inactive
same,Potency,[8],inactive
same,Potency,[9],inactive
same,Potency,[10],inactive
same,Potency,[11],inactive
same,Potency,[12],inactive
same,Potency,[13],inactive
same,max response,[14],0.456%
same,Potency,[15],inactive
same,Potency,[16],inactive
same,Potency,[17],inactive
same,Potency,[18],inactive
same,Potency,[19],inactive
ClP(Cl)(Cl)(Cl)Cl,Potency,[1],inactive
same,Potency,[20],inactive
same,outcome,[3],inactive
same,Potency,[4],inactive
same,Potency,[5],inactive
same,"activity change, positive = activation",[6],0.0891%
same,Potency,[9],inactive
same,Potency,[15],inactive
same,Potency,[16],inactive
N#C/C(N)=C(/N)C#N,Potency,[1],inactive
same,Potency,[20],inactive
same,Potency,[4],inactive
same,Potency,[5],inactive
same,"activity change, positive = activation",[6],0.178%
same,Potency,[7],inactive
same,Potency,[8],inactive
same,Potency,[9],inactive
same,Potency,[10],inactive
same,Potency,[11],inactive
same,Potency,[12],inactive
same,Potency,[13],inactive
same,max response,[14],0.894%
same,Potency,[15],inactive
same,Potency,[16],inactive
same,Potency,[17],inactive
same,Potency,[18],inactive
same,Potency,[19],inactive
Clc1cc(C(Cl)(Cl)Cl)cnc1Cl,Potency,[1],inactive
same,Potency,[2],89.8 µM (active)
same,outcome,[3],inactive
same,Potency,[4],inactive
same,Potency,[5],inactive
same,"activity change, positive = activation",[6],0.0985%
same,Potency,[7],inactive
same,Potency,[8],34.7 µM (active)
same,Potency,[9],inactive
same,Potency,[10],inactive
same,Potency,[13],inactive
same,Potency,[16],inactive
same,Potency,[17],inactive
same,Potency,[19],34.7 µM (active)
C=CC(=O)OCC(C)C,Potency,[1],inactive
same,Potency,[2],inactive
same,outcome,[3],inactive
same,Potency,[4],inactive
same,Potency,[5],inactive
same,"activity change, positive = activation",[6],5.29%
same,Potency,[7],inactive
same,Potency,[8],inactive
same,Potency,[9],inactive
same,Potency,[10],inactive
same,Potency,[11],inactive
same,Potency,[12],inactive
same,Potency,[13],inactive
same,max response,[14],15.8%
same,Potency,[15],inactive
same,Potency,[16],inactive
same,Potency,[17],inactive
same,Potency,[18],inactive
same,Potency,[19],inactive
NC(=O)CI,Potency,[1],inactive
same,Potency,[20],35 µM (active)
same,Potency,[2],inactive
same,Potency,[5],inactive
same,"activity change, positive = activation",[6],-20%
same,Potency,[7],13.9 µM (active)
same,Potency,[9],inactive
same,Potency,[10],6.22 µM (active)
same,Potency,[12],inactive
same,max response,[14],1.19%
CC(=O)c1cc2c(cc1C)C(C)(C)C(C)CC2(C)C (configuration not stated),Potency,[1],inactive
same,Potency,[20],43.6 µM (active)
same,Potency,[2],101 µM (active)
same,Potency,[4],89.8 µM (active)
same,Potency,[7],inactive
same,Potency,[8],inactive
same,Potency,[9],inactive
same,Potency,[10],inactive
same,Potency,[11],19.5 µM (active)
same,Potency,[13],inactive
same,max response,[14],-12.1%
same,Potency,[15],19.5 µM (active)
same,Potency,[16],38.9 µM (active)
same,Potency,[17],inactive
same,Potency,[18],38.9 µM (active)
same,Potency,[19],38.9 µM (active)
CC(C)(OO)c1ccccc1,Potency,[1],34.4 µM (active)
same,Potency,[20],inactive
same,outcome,[3],inactive
same,Potency,[4],inactive
same,Potency,[5],inactive
same,"activity change, positive = activation",[6],4.39%
same,Potency,[7],inactive
same,Potency,[8],inactive
same,Potency,[9],inactive
same,Potency,[10],inactive
same,Potency,[11],inactive
same,Potency,[12],inactive
same,Potency,[13],inactive
same,max response,[14],-0.0681%
same,Potency,[15],inactive
same,Potency,[16],inactive
same,Potency,[17],inactive
same,Potency,[18],inactive
same,Potency,[19],inactive
Cl/C=C\C[N+]12CN3CN(CN(C3)C1)C2,Potency,[1],inactive
same,Potency,[2],inactive
same,outcome,[3],inactive
same,Potency,[4],inactive
same,Potency,[5],inactive
same,"activity change, positive = activation",[6],-0.401%
same,Potency,[7],inactive
same,Potency,[9],inactive
same,Potency,[10],inactive
same,Potency,[11],inactive
same,Potency,[13],inactive
same,Potency,[15],inactive
same,Potency,[16],inactive
same,Potency,[18],inactive
CCCCC(CC)COP(=O)(Oc1ccccc1)Oc1ccccc1 (configuration not stated),Potency,[1],27.3 µM (active)
same,Potency,[20],inactive
same,Potency,[2],inactive
same,Potency,[7],inactive
same,Potency,[8],inactive
same,Potency,[9],inactive
same,Potency,[10],inactive
same,Potency,[11],inactive
same,Potency,[12],inactive
same,Potency,[13],inactive
same,max response,[14],-24.3%
same,Potency,[15],inactive
same,Potency,[16],inactive
same,Potency,[17],inactive
same,Potency,[18],inactive
same,Potency,[19],inactive
COc1cc(CC(C)N)cc2c1OCO2 (configuration not stated),Potency,[1],inactive
same,Potency,[2],inactive
same,outcome,[3],inactive
same,Potency,[4],inactive
same,Potency,[5],inactive
same,"activity change, positive = activation",[6],-3.18%
same,Potency,[7],inactive
same,Potency,[8],inactive
same,Potency,[9],inactive
same,Potency,[10],inactive
same,Potency,[11],inactive
same,Potency,[12],inactive
same,Potency,[13],inactive
same,max response,[14],-17.7%
same,Potency,[15],inactive
same,Potency,[16],inactive
same,Potency,[17],inactive
same,Potency,[18],inactive
CCOP(=O)(OCC)SCCSCC,Potency,[1],inactive
same,Potency,[20],inactive
same,outcome,[3],inactive
same,Potency,[4],inactive
same,Potency,[5],inactive
same,"activity change, positive = activation",[6],-5.82% and 8.45%
same,Potency,[7],inactive
same,Potency,[8],inactive
same,Potency,[9],inactive
same,Potency,[10],inactive
same,Potency,[11],inactive
same,Potency,[12],inactive
same,Potency,[13],inactive
same,max response,[14],0.908% and 6.69%
same,Potency,[15],inactive
same,Potency,[16],inactive
same,Potency,[17],inactive
same,Potency,[18],inactive
same,Potency,[19],inactive
CCCCc1c(C)nc(NCC)nc1OS(=O)(=O)N(C)C,Potency,[1],inactive
same,Potency,[20],inactive
same,Potency,[2],inactive
same,Potency,[5],30.6 µM (active)
same,"activity change, positive = activation",[6],-48.3%
same,Potency,[7],inactive
same,Potency,[8],11 µM (active)
same,Potency,[9],inactive
same,Potency,[10],inactive
same,Potency,[11],inactive
same,Potency,[12],12.3 µM (active)
same,Potency,[13],inactive
same,Potency,[14],13.8 µM (active)
same,Potency,[15],inactive
same,Potency,[16],inactive
same,Potency,[17],inactive
same,Potency,[18],inactive
same,Potency,[19],inactive
Cn1sc(Cl)cc1=O,Potency,[1],inactive
same,Potency,[20],inactive
same,outcome,[3],inactive
same,Potency,[5],inactive
same,"activity change, positive = activation",[6],1.6%
same,Potency,[7],inactive
same,Potency,[8],inactive
same,Potency,[9],inactive
same,Potency,[10],inactive
same,Potency,[11],inactive
same,Potency,[12],inactive
same,Potency,[13],inactive
same,max response,[14],-14%
same,Potency,[15],inactive
same,Potency,[16],inactive
same,Potency,[17],inactive
same,Potency,[18],inactive
same,Potency,[19],inactive
